# Source: PubChem
# The sample as a whole holds a higher share of hits than the screen did.
# ST2 IL33 inh: inhibitors of human ST2 (IL1RL1) binding to IL-33; actives 2.3% (n = 78,000); AID 1259354; AlphaLISA ST2-Fc/biotin-IL-33 interaction, 1 h; inhibition, % for hits at 17 µM; Q01638; in the data active = inhibition above about 30%
# Target sequence (Q01638 whole entry, looked up): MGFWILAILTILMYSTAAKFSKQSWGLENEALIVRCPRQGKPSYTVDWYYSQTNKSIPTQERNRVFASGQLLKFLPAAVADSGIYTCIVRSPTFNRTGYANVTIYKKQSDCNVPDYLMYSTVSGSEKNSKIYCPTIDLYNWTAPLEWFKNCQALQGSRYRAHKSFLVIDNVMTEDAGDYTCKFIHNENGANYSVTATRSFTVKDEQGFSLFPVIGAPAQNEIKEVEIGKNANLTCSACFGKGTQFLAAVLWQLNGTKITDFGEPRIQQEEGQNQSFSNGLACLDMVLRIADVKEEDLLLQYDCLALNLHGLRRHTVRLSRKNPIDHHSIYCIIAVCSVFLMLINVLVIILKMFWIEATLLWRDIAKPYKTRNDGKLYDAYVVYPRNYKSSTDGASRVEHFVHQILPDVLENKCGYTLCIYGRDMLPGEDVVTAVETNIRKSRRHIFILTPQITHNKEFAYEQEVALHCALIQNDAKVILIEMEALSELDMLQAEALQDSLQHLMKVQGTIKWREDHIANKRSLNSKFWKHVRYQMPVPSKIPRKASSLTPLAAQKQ
# * = called active by the depositor; i = inactive; ! = not confirmed by another sample.
SMILES,ST2 IL33 inh
COc1ccc(C2Oc3c(Br)cc(Br)cc3C=C2[N+](=O)[O-])cc1OC (centres undefined),56%*
CCOC(=O)C1CCN(C(=O)c2cn(CC(C)C)c(=O)c3cc(OC)c(OC)cc23)CC1,i
Oc1oc(-c2ccc(Br)cc2)nc1C=Nc1ccc(Cl)cn1,42%*
O=C(CN1C(=O)C2C3CCC(C3)C2C1=O)Nc1ccc(C(=O)O)cc1 (centres undefined),i
COc1cc(C)c(Cl)cc1S(=O)(=O)N1CCN(c2nc(C)cc(N3CCCC3)n2)CC1,i
COc1ccc2cc3cc(C(=O)NCCCN4CCCCCC4)oc3nc2c1,31%*!
CCc1cc(NCc2nc3ccccc3c(=O)[nH]2)nc(N2CCOCC2)n1,i
CCOc1ccccc1CN1CCNC(=O)C1CC(=O)NCC(C)(C)CN(C)C (centres undefined),i
O=c1[nH]nc(CCc2ccccc2O)n1Cc1ccco1,i
CCCCC1(C)OC(=O)C(=Cc2ccc(Br)o2)C(=O)O1 (centres undefined),73%*
Cc1ccc(S(=O)(=O)CCC(=O)NCC(=O)O)cc1C,i
CCOc1ccc(-n2c(SCc3ccc(F)cc3)nc3c(c2=O)SCC3)cc1,i
CCCCOc1ccc(/C=c2\sc3nc(=O)c(Cc4ccccc4)nn3c2=O)cc1,i
Cc1ccc(-c2csc(/C(C#N)=C/c3cccs3)n2)cc1,64%*
COc1cc(/C=C2\Sc3ccccc3C2=O)cc([N+](=O)[O-])c1O,30%*
CC(C)(C)Sc1cc(C(=O)O)sc1C(=O)O,i
O=C(O)CCCC[C@H]1SC[C@H]2NC(=O)N[C@H]21,96%*
CN(C)C(=O)c1ccccc1C(=O)N(C)C,i
CCc1cccc(CC)c1NS(=O)(=O)c1cccc2cccnc12,i
Cc1ccc(N2CN=c3s/c(=C\c4cccnc4)c(=O)n3C2)cc1,30%*
COC(=O)C1=C(N)OC2=C(C(=O)CC(c3ccccc3)C2)C1c1ccc(F)cc1 (centres undefined),i
O=[N+]([O-])c1cccc(CN2CCC(N3CCCCCC3)CC2)c1,i
CC1C2NC(=O)N(CCc3ccccc3)C1(C)Oc1ccc(Br)cc12 (centres undefined),i
CN(Cc1c(F)ccc(F)c1Cl)CC1CC(=O)N(C2CCCC2)C1 (centres undefined),i
C=CCN1C(=O)c2ccccc2Sc2ccc(C(=O)NCCc3ccccc3)cc21,i
SMILES,ST2 IL33 inh
COc1ccc(-c2cc(-c3ccccc3)nc(Br)c2C#N)cc1,i
CN(Cc1ccccc1)Cc1cn([C@H]2CO[C@H]3[C@@H]2OC[C@@H]3NCc2ccc(-c3ccccc3)cc2)nn1,i
COc1ccc(C2C(C#N)=C(N)OC3=C2C(=O)CC(c2ccccc2)C3)cc1 (centres undefined),i
O=[N+]([O-])c1cccc(-c2noc([C@@H]3C[C@@H](O)CN3Cc3cccs3)n2)c1,61%*
CC(CC#CCN1CCOCC1)OC(C)(C)C (centres undefined),i
OC(COCc1ccc2c(c1)OCO2)CN1CCN(c2cccc(Cl)c2)CC1 (centres undefined),i
COc1ccc(NC2=CC(=NS(=O)(=O)c3cc(C)ccc3C)c3ccccc3C2=O)cc1,95%*
Cc1ccc(-n2c(SCC(=O)N3CCCC3)nc3c(c2=O)SCC3)cc1,i
Cc1cc(N2CCCC2)nc(N2CCN(S(=O)(=O)c3ccc(C)c(C)c3)CC2)n1,i
O=C(NCCc1ccccc1)c1ccc2nc3sc4c(c3c(=O)n2c1)CCCC4,i
O=C(O)c1ccc(CN2CCN(c3ccc([N+](=O)[O-])cc3)CC2)cc1,i
O=C(CC1CCCCC1)Nc1ccc2c(c1)OCO2,i
O=C(Cc1ccccc1)Nc1ccc(N2CCCC2)cc1,59%*
O=C(O)C[C@@H]1CCN(C(=O)c2ccccc2)C[C@@H]1CCN1CCN(c2cccc(C(F)(F)F)c2)CC1,i
COc1ccccc1NC(=O)N1C[C@@H]2C[C@H](C1)c1ccc(-c3ccc(NC(C)=O)cc3)c(=O)n1C2,i
COc1ccc(Br)cc1CN1CCCC(O)C1 (centres undefined),i
Cc1ccccc1NC(=O)c1cccc(Br)c1,i
Cc1ccccc1CCC1CCCN(C(=O)CCn2ccc(=O)[nH]c2=O)C1 (centres undefined),i
Cc1nc2ccc3nc(NC(=O)c4cccc(Br)c4)sc3c2s1,i
CCCc1cc(NCCOC)n2c(nc3ccccc32)c1C#N,i
N#Cc1c2c(c(NCCCO)n3c1nc1ccccc13)CCC2,31%*
CCSc1nnc2c(n1)OC(c1ccncc1)Nc1ccc(Br)cc1-2 (centres undefined),i
C[C@H](C(=O)NCCN1CCOCC1)C1CC[C@@]2(C)Cc3sc(-c4ccccc4)nc3[C@@H](C)[C@@H]2[C@H]1O (some centres undefined),i
COc1ccc(N2C(=O)C(N3C(=O)c4ccccc4C3=O)C2c2ccc(F)cc2)c(OC)c1 (centres undefined),i
O=C1c2ccc([N+](=O)[O-])cc2C(=O)N1c1c[nH]c(=O)[nH]c1=O,i
SMILES,ST2 IL33 inh
Cc1nc2ccccc2c(=O)[nH]1,i
COc1ccccc1OCC(=O)Nc1sc2c(c1C(N)=O)CCCC2,i
C[C@@H]1O[C@@H](O[C@@H]2[C@@H](O)[C@H](C)O[C@@H](OCC3OC(Oc4c(-c5ccc(O)c(O)c5)oc5cc(O)cc(O)c5c4=O)C(O)C(O)C3O)[C@@H]2O)[C@H](O)[C@H](O)[C@H]1O (some centres undefined),i
COc1ccc(-c2nc3s/c(=C\c4cc(C)c(O)c(C)c4)c(=O)n3n2)cc1,36%*
CCn1ncc(NC(=O)Cn2ncc3cc(-c4ccccc4C)ccc32)n1,i
Cc1ccc(C(=O)N2CCN(C(=O)c3ccccc3)C2c2ccc(N(C)C)cc2)cc1 (centres undefined),i
CCOc1ccc(-c2nc3s/c(=C\c4ccc(F)cc4)c(=O)n3n2)cc1,i
COc1ccc(Cc2nc3cc(C)c(C)cc3[nH]c2=O)cc1Br,31%*
CC(=O)Cc1nsc(Nc2ccc(Br)cc2)n1,i
COc1ccc(C(=O)N2CCCC(CNC(=O)c3ccc(-c4ccccc4)cc3)C2)o1 (centres undefined),i
CC(C)Oc1ccc(NC(=O)c2ccc(Br)cc2)cc1,i
CC1CC(=O)Nc2cc([N+](=O)[O-])ccc2N1 (centres undefined),i
CNCC(=O)N1CCOc2c(O)cc(-c3cccnc3)cc2C1,i
COc1cc(NC(=O)C23CC4CC(CC(C4)C2)C3)c(OC)cc1Cl,i
COc1ccc(CNC(=O)C[C@@H]2CCNC[C@@H]2Cc2cc(-c3ccccc3)on2)cc1OC,i
Cc1ccc(CN2CCCC(CO)C2)cc1 (centres undefined),i
CCS(=O)(=O)Nc1ccc(-c2nc(CC3CCN(C)CC3)no2)cc1,i
C[C@@H]1C(=O)O[C@H]2[C@H]1CC[C@@]1(C)Cc3sc(Nc4ccc(C(=O)O)cc4)nc3[C@@H](C)[C@H]21,85%*
CC1=C(C(=O)Nc2ccc(C)cn2)C(c2ccccc2Cl)C2=C(CCCC2=O)N1 (centres undefined),i
Cc1ccc(OCC(=O)Nc2ccc(Cl)cc2[N+](=O)[O-])cc1,i
COc1ccccc1/C=C/C1=NC(=C\c2ccc(Cl)cc2)/C(=O)O1,i
COC(=O)c1cc(C[C@H]2CNCC[C@H]2CC(=O)O)no1,77%*
O=C(NCCCc1ccccc1)C1CC12CCN(C(=O)c1cccc(-c3ccccc3F)c1)CC2 (centres undefined),i
COc1ccc(NC(=O)C(C)(C)C)cc1,i
Cc1ccc(/C=C2\N=C(c3ccc(I)cc3)OC2=O)o1,47%*
SMILES,ST2 IL33 inh
O=[N+]([O-])c1ccc(N2CCN(Cc3ccc(Br)o3)CC2)cc1,38%*
CC(C)(C)C1CCc2onc(C(=O)Nc3cc(Br)ccc3O)c2C1 (centres undefined),i
CCN(CC)C(=O)[C@@H](C)[C@@H]1CC[C@@]2(C)CC[C@H](NC(=O)c3cnccn3)[C@@H](C)[C@@H]2[C@H]1O,i
Cc1cccc2[nH]c(CNC(=O)[C@@H](N)Cc3c[nH]c4ccccc34)nc12,i
Cc1ccc(CN2C[C@H](O)C[C@H]2c2nc(-c3cccc([N+](=O)[O-])c3)no2)cc1,i
FC(F)(F)c1cccc(-c2ncnn2-c2ccc(Br)nc2)c1,i
O=C(C1CC1)N1CCc2cc(Br)cc(S(=O)(=O)NCc3cccnc3)c21,i
